# Experiments:
# Assay in all cases: PBM binding z-score (relative to random genomic background probes); higher = stronger binding; sequences stand for … in GC…GCGATTGACAGCGTAGAATGAAGG
# [1] = test system: PPARg:RXRa DBDmut IVT, anti-RXR (DBD mutation: RXRa K156A/R161A, NR concentration 270 nM, RXRa partner concentration 90 nM)
# Outline: (§1)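 Regression normalization was applied to scanned fluorescence from custom Agilent 4×180K protein-binding microarrays. Before scanning, arrays were incubated 1 h with ligand-free nuclear receptor dimers, and binding was detected with antibodies against each partner (one per run). Binding z-scores use the random background probes as reference.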
# [2] = test system: PPARg:RXRa IVT, anti-PPARg (NR concentration 270 nM, RXRa partner concentration 90 nM)
# Outline: as §1
# [3] = test system: PPARg DBDmut:RXRa IVT, anti-PPARg (DBD mutation: PPARg1 K132A/R137A, NR concentration 270 nM, RXRa partner concentration 90 nM)
# Outline: as §1
# [4] = test system: PPARg DBDmut IVT, anti-PPARg (DBD mutation: PPARg1 K132A/R137A, NR concentration 270 nM)
# Outline: as §1
# [5] = test system: PPARg homodimer (NR concentration 180 nM)
# Outline: as §1
# [6] = test system: PXR:RXRa (NR concentration 270 nM, RXRa partner concentration 90 nM)
# Outline: as §1
# [7] = test system: PXR homodimer (NR concentration 270 nM)
# Outline: as §1
# [8] = test system: RARa:RXR (NR concentration 270 nM, RXRa partner concentration 90 nM)
# Outline: as §1
# [9] = test system: RARa homodimer (NR concentration 270 nM)
# Outline: as §1
# [10] = test system: RARb:RXRa (NR concentration 270 nM, RXRa partner concentration 90 nM)
# Outline: as §1
# [11] = test system: RARb homodimer (NR concentration 270 nM)
# Outline: as §1
# [12] = test system: RARg:RXRa (NR concentration 270 nM, RXRa partner concentration 90 nM)
# Outline: as §1
# [13] = test system: RARg homodimer (NR concentration 270 nM)
# Outline: as §1
# [14] = test system: RXRa DBDmut IVT, anti-RXR (DBD mutation: RXRa K156A/R161A, NR concentration 90 nM)
# Outline: as §1
# [15] = test system: RXRa homodimer (NR concentration 180 nM)
# Outline: as §1
# [16] = test system: THRa:RXRa (NR concentration 90 nM, RXRa partner concentration 90 nM)
# Outline: as §1
# [17] = test system: THRa homodimer (NR concentration 90 nM)
# Outline: as §1
# [18] = test system: VDR:RXRa (NR concentration 270 nM, RXRa partner concentration 90 nM)
# Outline: as §1
# [19] = test system: VDR homodimer (NR concentration 270 nM)
# Outline: as §1
Sequence,PBM binding z-score [1],PBM binding z-score [2],PBM binding z-score [3],PBM binding z-score [4],PBM binding z-score [5],PBM binding z-score [6],PBM binding z-score [7],PBM binding z-score [8],PBM binding z-score [9],PBM binding z-score [10],PBM binding z-score [11],PBM binding z-score [12],PBM binding z-score [13],PBM binding z-score [14],PBM binding z-score [15],PBM binding z-score [16],PBM binding z-score [17],PBM binding z-score [18],PBM binding z-score [19]
ACTCGGAGGACAAAGGTAAGAGCTACGCCAGTGA,0.286,-0.0365,-0.619,-1.09,0.21,-0.339,-0.386,-0.0753,-0.128,1.17,0.319,1.08,1.1,0.376,0.494,0.863,-0.169,-0.371,-0.2
AAAATGAGGTTAAGATCAGGGAAACAGAATACAT,3.27,3.78,1.96,0.972,1.85,1.26,0.646,2.48,0.889,2.04,1.03,2.28,1.37,1.32,2.73,2.75,0.772,1.35,0.778
CCTACTGGGCCAAAACGGTCATTGATGCCGATAA,2.93,2.65,0.0613,0.25,0.299,-0.497,-0.344,-0.365,-0.523,0.875,1.39,0.276,0.635,-0.682,-0.274,-0.206,-0.538,-0.116,-0.184
CAAAATAGGTCAAGAGGTCAAAGTCCGCTTCCCG,7.42,7.83,2.31,1.62,5.84,6.31,2.24,7.5,2.71,5.7,6.03,8.39,7.82,2.72,8.82,4.28,1.76,6.53,3.91
ACTCGGAGGACAGAGGTCAGAGCTACGCCAGTGA,0.205,2.43,-0.153,-0.704,1.89,3.17,0.328,3.9,0.568,3.57,3.82,4.6,4.17,0.707,4.17,3.03,0.579,2.99,1.19
TAGCCTAGGTCATTCAGGGGCCAGTATGGAAAGC,1.58,2.93,0.514,-0.26,2.13,2.46,-0.398,3.77,0.0659,4.11,3.26,6.2,4.83,1.72,2.92,3.67,0.641,3.13,1.17
CAAACTAGGTCAAGGTCAAATTCGGTTTGTGCCA,8.72,8.78,2.45,3.07,4.71,5.45,2.83,5.82,2.26,5.09,5.19,6.03,6.67,3.1,6.24,4.38,3.92,5.06,4.1
CCTAGTTGGTCAAGGTCTCACACGCTATAGGTAC,1.7,1.75,-0.0151,0.765,1.47,0.365,0.749,0.511,1.56,1.48,1.32,0.677,1.21,1.08,0.272,0.956,1.03,0.578,0.887
CGTCAAAGTTCAAGGTAAAGTAACAGAAAGCAGC,0.433,1.82,0.69,0.346,2.5,3.99,2.2,3.47,1.3,4.95,3.36,5.19,6.06,4.04,4.17,2.5,0.503,3.4,2.89
CCTTACGGGTCAGTGACAGGTTATAGCATTTGGA,1.83,1.86,0.385,0.16,1.97,2.36,0.241,3.19,0.476,3.5,2.85,4.61,3.43,1.05,3.29,2.15,0.134,2.49,0.572
CAAAGTAGGTCACCGGAAGGTCAAAGTCCGCATG,8.84,9.1,4.14,2.62,6.69,6.22,1.73,7.55,2.1,5.39,5.78,8.47,7.72,1.72,7.28,4.35,2.03,6.18,3.66
CGTCCAAGGTCAGAGAGGTCAGTGTATGCCGAGT,2.75,3.39,-0.0469,0.446,3.62,5.92,12.1,5.19,1.5,5.16,5.2,6.1,6.77,3.28,5.29,4.14,3,7.31,5.78
AGAATGGGGTTAAGATCAGGGAAACAGAATACAT,3.55,3.66,1.77,1.97,2.18,2.98,2.24,3.46,1.79,2.47,1.9,2.99,1.4,1.99,4.56,3.23,1.67,2.91,1.27
ACCAGCAGGCCAAGGGTCACTCAAGATTAGTCCG,-0.293,2.57,-0.621,-0.244,2.32,2.95,-0.192,3.93,0.0192,3.37,3.61,4.08,3.49,0.237,4.04,2.63,0.148,2.47,1.1
CGTCCAAGGTAAATGCTAGGTCAGTGAAAGCATT,0.714,0.881,-1.05,-0.95,0.424,0.128,-0.305,0.803,-0.343,1.61,2.15,1.85,1.23,0.0865,0.316,2.53,1.11,0.355,-0.194
CTTACTGGGCCAAAGGTCATTGATTCCAATGCTC,7.41,8.39,2.55,2.05,5.08,5.66,2.72,7.06,1.85,4.62,4.58,5.97,4.91,1.99,6.68,3.36,0.898,4.77,2.79
CATACAGGGTCATCTAGGCCAGAGTAGGGACGGC,1.89,3.92,1.57,0.152,1.63,3.65,0.88,4.05,0.656,4.3,3.37,5.16,4.85,3.17,5.72,3.6,1.37,5.26,3.3
CGTCCAACGTCAAGGTCAGTGAAAGAGACTCGAA,-0.074,-0.0705,-0.79,-0.354,1.13,1.59,0.288,1.99,0.37,3.35,3.13,2.61,3.16,0.737,1.9,2.57,1.67,1.18,0.844
CCGACTGGGGCAAAGGTTACGATACTCAGTACGA,4.56,6.38,0.809,0.584,4,2.51,-0.536,4.39,-0.413,2.57,2.03,3.68,1.78,0.541,3.62,1.81,-0.139,1.61,-0.301
GCTAGTTGGTCAGTAAATGGTCACACACCGGTCG,0.302,0.493,0.157,0.192,0.621,-0.0876,-0.353,0.368,0.255,1.2,1.28,0.401,0.586,0.286,0.551,-0.021,-0.105,-0.166,0.116
CCAGACAGGTGAAAGGTAACTCCGTCTGGTACGC,1.67,2.94,-0.44,-0.311,1.15,0.836,-0.734,1.5,0.043,1.23,0.693,1.23,0.537,-0.24,2.07,0.859,-0.16,0.557,-0.193
CGTCCAAGGGCAATGCTAGGTCAGTGAAAGCATT,0.816,0.945,-1.98,-1.04,1.08,1.04,-0.135,1.55,-0.607,3.1,3.04,3.71,2.64,0.887,0.71,2.98,0.346,0.893,0.429
ACTAGTAGGCCAAGGGTCACTCAAGATTAGTCCG,5.4,6.33,0.82,1.01,2.17,3.24,-0.0548,4.2,0.166,3.61,3.88,4.22,4.21,0.602,4.54,2.6,0.197,2.93,1.36
GCATACGGGTCAAAGGTTATAGCATGAATAGAAT,4.64,6.5,1.34,2.31,3.95,6.29,0.519,8.51,0.512,4.49,3.26,6.95,4.87,2.46,9.53,3.81,-0.445,5.37,1.56
CCTACTGGGCCAAAGGTCATTGACTCCAATGCTC,5.27,7.13,0.277,0.152,2.5,5.52,1.32,6.16,0.485,4.53,4.46,5.6,4.61,1.6,6.03,3.38,0.707,4.58,1.82
TCATATAGGTAATCAGGTGAAAGTCCGTAAGTTA,5.4,5.17,1.73,1.86,1.32,0.832,0.68,1.14,1.28,0.56,0.773,0.361,0.3,1.52,0.885,1.82,1.51,1.19,0.521
CGTCGAAGGTCAATGCTAGGTCAGTGAAAGCATT,2.56,3.93,-0.174,-1.09,4.55,4.73,0.726,6.43,0.867,5.19,5.11,7.62,6.84,2.5,5.4,4.28,1.03,4.47,1.91
CCTAGTTGGTCAGGGGGTCACACACCGGATATGA,1.2,4.57,2.8,4.19,3.05,5.01,1.49,5.48,1.61,3.74,4.05,5.83,4.22,0.886,6.18,3.88,2.28,4.94,3.16
CCTAGTGGGTCAGGAGGTCACACACCGGATATGA,5.23,7.22,0.727,0.445,3.37,4.62,0.774,5.66,1.06,4.42,4.61,6.26,5.86,-0.339,6.15,3.73,2.04,4.65,2.09
GATACAGGGTCAAGGCCAGAATACGCGTATTGAT,2.36,4.04,0.884,0.396,2.82,3.9,0.4,4.79,0.95,4.6,3.49,5.5,4.93,2.08,5.95,3.62,1.21,4.05,1.6
